Results on 31 compounds are retold here after PubChem BioAssay AID624048 (National Center for Advancing Translational Sciences (NCATS), 2012).

Inconclusive results are not listed. The source made the active and inactive calls. Calls come from the whole dose curve; as a rule, active = well fitted inhibition curve with a large enough effect; inconclusive = small, poorly fitted or top-dose-only effect; inactive = no such curve, though single readings can be large or run the other way.

Sequence of Dual specificity protein kinase CLK2 (Homo sapiens) (P49760 whole entry, looked up, canonical isoform): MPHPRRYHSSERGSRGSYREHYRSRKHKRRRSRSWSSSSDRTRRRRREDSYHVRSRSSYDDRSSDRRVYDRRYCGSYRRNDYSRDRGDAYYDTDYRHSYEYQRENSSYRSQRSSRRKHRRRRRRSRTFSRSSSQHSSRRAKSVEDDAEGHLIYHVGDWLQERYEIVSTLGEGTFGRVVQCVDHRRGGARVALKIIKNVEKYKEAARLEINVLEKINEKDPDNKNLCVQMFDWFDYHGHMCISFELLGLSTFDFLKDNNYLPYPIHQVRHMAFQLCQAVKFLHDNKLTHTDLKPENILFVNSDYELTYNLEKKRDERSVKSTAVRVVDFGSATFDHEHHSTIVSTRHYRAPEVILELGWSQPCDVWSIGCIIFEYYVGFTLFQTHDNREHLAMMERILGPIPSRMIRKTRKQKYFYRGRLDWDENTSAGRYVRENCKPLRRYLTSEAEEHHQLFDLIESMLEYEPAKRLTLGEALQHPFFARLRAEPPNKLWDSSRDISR

The test deals with Dual specificity protein kinase CLK2 (Homo sapiens) (UniProt P49760). The test can be described thus: Reaction Biology data for inhibitors of CLK2: Probe SAR. To be noted: Reaction Biology CLK2 kinase assay, 10 uM ATP; series mostly up to 10 µM. From the text:
Alternative splicing of pre-mRNAs plays a major role in the regulation of eukaryotic gene expression. Alternative splicing is now thought to be one of the primary reasons for the complexity of higher organisms leading to an average of three protein isoforms per gene. Aberrant splicing can lead to a number of diseases and is known to play a role in rare genetic diseases such as progeria syndrome. Hutchinson-Gilford Progeria Syndrome (HGPS) is a pediatric premature aging disease caused by a spontaneous mutation in the lamin A/C (LMNA) gene due to a single point mutation in the lamin A gene effecting 1 in 4 million people. To identify both specific splicing modulators of the lamin A gene as well as general splicing modulators, a cell-based HTS assay was developed using a minigene reporter system (AIDs, 1459 & 1487). […] This AID summarizes the characterization of lead compounds in Clk2. NIH Molecular Libraries Probe Production Centers Network [MLPCN] NIH Chemical Genomics Center [NCGC] MLPCN Grant: MH084827 Assay Submitter (PI): Tom Misteli
Compound IC50s were determined at Reaction Biology (http://www.reactionbiology.com) with ten concentration points starting at 10 uM in the assay using a 3-fold dilution series. The control compound staurosporine was also tested in the 10-dose IC50 mode with the same 3-fold serial dilution, again starting at 10 uM. All kinase reactions were performed using 10 uM ATP in the assay. 100% activity was taken from kinase reactions with DMSO alone (the vehicle used for compound stock solutions).
As to `c1cncc(CNc2ncncc2-c2ccc3c(c2)OCO3)c1`, the Potency result is “inactive”.

Consider `COc1cccc(-c2ccnc(NCc3ccc(Cl)c(Cl)c3)n2)c1`, for which the Potency entry is “inactive”. As for `FC(F)(F)c1cc(Br)cc(Nc2nccc(-c3ccc4c(c3)OCO4)n2)c1`, the Potency is 344 nM (active). As to `c1nc(NCC2CCCO2)c2cc(-c3ccc4c(c3)OCO4)ccc2n1` (stereo unspecified), the Potency was 358 nM (active). Turning to `Brc1ccc(CNc2nccc(-c3ccc4c(c3)OCO4)n2)cc1Br`, the Potency is 29.6 nM (active). Turning to `COc1cccc(-c2ccnc(NCc3ccc(Cl)cc3)n2)c1`, the Potency result is “inactive”. The value for `c1cncc(CNc2nccc(-c3ccc4c(c3)OCO4)n2)c1` was 59.8 nM (active); that for `Cc1nc(CNc2ncnc3ccc(-c4ccc5c(c4)OCO5)cc23)cs1` was 187 nM (active).

Turning to `c1cc(-c2ccc3c(c2)OCO3)nc(Nc2ccc3c(c2)OCO3)n1`, the Potency is 259 nM (active). As to `COc1ccc(-c2ccnc(NCc3ccc(Cl)c(Cl)c3)n2)cc1`, the Potency was 409 nM (active). Consider `Clc1ccc(CNc2ncncc2-c2ccc3c(c2)OCO3)cc1Cl`, for which the Potency was 1560 nM (active).

For the compound `COc1ccc(-c2ccnc(NCc3ccc(Cl)cc3)n2)cc1`, the Potency was 1090 nM (active).

For `O=[N+]([O-])c1cc(Nc2nccc(-c3ccc4c(c3)OCO4)n2)cc(C(F)(F)F)c1`, the Potency was 39.8 nM (active). With `Cc1nc(CN(C)c2ncnc3ccc(-c4ccc5c(c4)OCO5)cc23)cs1`, the Potency was 44.8 nM (active). The figure for `Clc1cc(Cl)cc(CNc2ncncc2-c2ccc3c(c2)OCO3)c1` is 231 nM (active); for `Clc1ccc(CNc2nccc(-c3ccc4c(c3)OCO4)n2)cc1Cl` it is 20.4 nM (active). Take `FC(F)(F)c1cccc(Nc2nccc(-c3ccc4c(c3)OCO4)n2)c1`: the Potency was 52.1 nM (active).

As for `Clc1ccc(CNc2ccnc(-c3ccc4c(c3)OCO4)n2)cc1Cl`, the Potency result was “inactive”. In the case of `Cc1c(-c2ccnc(NCc3cccnc3)n2)sc(=O)n1C`, the Potency is 576 nM (active). Turning to `Cc1c(-c2ccnc(NCc3ccc(Cl)cc3)n2)sc(=O)n1C`, the Potency was 700 nM (active). For `Clc1ccc(CNc2nccc(-c3ccc4[nH]ncc4c3)n2)cc1Cl`, the Potency is 190 nM (active). `Clc1ccc(Nc2nccc(-c3ccc4c(c3)OCO4)n2)cc1`: the Potency result was “inactive”.

Consider `c1cncc(CNc2ccnc(-c3ccc4cn[nH]c4c3)n2)c1`, for which the Potency was 1900 nM (active).

On to `Clc1ccc(CNc2nccc(-c3ccc4cn[nH]c4c3)n2)cc1Cl`, for which the Potency is 429 nM (active). Take `Cc1nc(CN(C)c2ncnc3ccc(-c4ccc5[nH]ncc5c4)cc23)cs1`: the Potency was 160 nM (active). Consider `Brc1cc(Br)cc(CNc2nccc(-c3ccc4c(c3)OCO4)n2)c1`, for which the Potency was 41.4 nM (active).

As to `c1cncc(CNc2nccc(-c3ccc4[nH]ncc4c3)n2)c1`, the Potency is 462 nM (active). On to `c1cncc(CNc2ccnc(-c3ccc4[nH]ncc4c3)n2)c1`, for which the Potency was 665 nM (active).

In the case of `COc1ccc(-c2ccnc(NCc3ccc(Cl)c(Cl)c3)n2)cc1OC`, the Potency result was “inactive”. The value for `Clc1cc(Cl)cc(CNc2nccc(-c3ccc4c(c3)OCO4)n2)c1` was 23.4 nM (active); that for `Clc1ccc(CNc2nccc(-c3ccc4c(c3)OCCO4)n2)cc1Cl` was 39.1 nM (active).
